CHX counter – Cycloheximide Counterscreen for Small Molecule Inhibitors of Shiga Toxin; AID 2314, 2010; 300,000 tested, 12% active; max response, %; cell reporter, cycloheximide protein synthesis inhibition counterscreen; in the data active means max response mostly above about 13%, no sharp cut-off; inactive means mostly below about 14%; further: read at 38.3 µM for the half of the compounds with a filed dose; 0% is about no effect
TbPYK inhibitor – qHTS of Trypanosoma Brucei Inhibitors; Potency, µM (highest dose often 76.8 µM), for the others: at the top dose activity, negative = inhibition, most hits filed as inhibitors; 410,000 tested, 0.12% active; pyruvate kinase (Trypanosoma brucei), Q57TT1; TbPYK enzyme, Kinase-Glo Plus ATP luminescence, 45 min; further: potency means the concentration at half of the fitted maximal effect; on the % scale 0 is the no-effect control and ±100 the full control effect; nearly all actives have a fitted effect of over 50% in size
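TbPYK + substrate in 50 mM TEA pH 7.2, 100 mM KCl, 10 mM MgCl2, 0.05% BSA, 0.01% Tween-20; cpd pinned; ADP 130 uM final; 45 min RT; Kinase-Glo Plus 10 min; luminescence endpoint.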
Sm TGR block – qHTS Assay for the Inhibitors of Schistosoma Mansoni Peroxiredoxins; Schistosoma mansoni thioredoxin glutathione reductase (TGR), Q962Y6; purified TGR, DTNB reduction, TNB absorbance 405 nm; Potency, µM (highest dose often 114 µM), without a hit: top-dose activity change, negative = inhibition, usual class: inhibitors; 360,000 tested, 3% active; further: potency means the concentration at half of the fitted maximal effect; on the % scale 0 is the no-effect control and ±100 the full control effect; nearly all actives have a fitted effect of over 60% in size
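First, TGR (20 nM dispensed) and NADPH were mixed with compound. Second, a 15 min room-temperature incubation followed. Third, further NADPH and then DTNB were added to start the reaction. Finally, TNB absorbance was monitored kinetically.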
FBPA Giardia inh – qHTS Assay for Inhibitors of Fructose-1,6-bisphosphate Aldolase from Giardia Lamblia; Potency, µM (highest dose often 59.6 µM), for inactives: at the highest dose activity, negative = inhibition, actives largely listed as inhibitors; 290,000 tested, 0.71% active; purified Giardia FBPA; further: potency means the concentration at half of the fitted maximal effect; on the % scale 0 is the no-effect control and ±100 the full control effect; nearly all actives have a fitted effect of over 55% in size
Target sequence (A8B2U2 whole entry, looked up): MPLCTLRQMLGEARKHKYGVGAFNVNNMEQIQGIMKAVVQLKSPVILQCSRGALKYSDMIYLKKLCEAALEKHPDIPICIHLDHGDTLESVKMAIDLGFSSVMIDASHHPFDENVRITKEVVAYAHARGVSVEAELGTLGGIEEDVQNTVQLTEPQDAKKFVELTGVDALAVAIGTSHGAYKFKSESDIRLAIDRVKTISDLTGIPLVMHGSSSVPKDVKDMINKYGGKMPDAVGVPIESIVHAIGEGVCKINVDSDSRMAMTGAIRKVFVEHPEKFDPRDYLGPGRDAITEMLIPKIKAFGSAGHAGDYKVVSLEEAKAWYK
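Giardia FBPA (40 nM reagent) was preincubated 10 min at RT with compound (up to 57.5 uM final), then substrate plus GAPDH/TPI/NAD/arsenate coupling system with diaphorase/resazurin was added; resorufin fluorescence (525/598 nm) was read after 20 min.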
Shiga inhibitor – A qHTS for Small Molecule Inhibitors of Shiga Toxin; 290,000 tested, 9.2% active; inhibition, % at 38.7 µM; AID 2315, 2010; Vero cells, Shiga toxin protein synthesis inhibition reporter; in the data active means inhibition mostly above about 28%, no sharp cut-off; inactive means mostly below about 43%; further: 0% is about no effect
LmPK inhibitor – qHTS Assay for Inhibitors of Leishmania Mexicana Pyruvate Kinase (LmPK). Q27686. Potency, µM (series often up to 57.5 µM), for inactives: at the top dose activity change, negative = inhibition, usual class: inhibitors. purified LmPK, Kinase-Glo ATP luminescence, 1 h. 290,000 tested, 0.37% active. AID 1721, 2009; further: potency means the concentration at half of the fitted maximal effect; on the % scale 0 is the no-effect control and ±100 the full control effect
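Purified LmPK (0.1 nM) converted ADP (0.1 mM) to ATP with PEP (0.5 mM) in imidazole buffer pH 7.2 with KCl and MgCl2, 1 h at room temperature. ATP was read by Kinase-Glo luminescence; data normalized to uninhibited and no-enzyme controls.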
Numbers without * were called inactive; ? = inconclusive; / = no result given; [ ] = dose if it differs, or a comment. The sample as a whole holds a higher share of hits than the screen did. Unless noted, the call rests on the fitted dose curve; in most records, active means well fitted curve in the direction sought with a large enough effect; inconclusive means small, poorly fitted or top-dose-only effect, or another doubt; inactive means no such curve, though single readings can be large; an effect the other way counts as inactive or inconclusive.

SMILES	CHX counter	TbPYK inhibitor	Sm TGR block	FBPA Giardia inh	Shiga inhibitor	LmPK inhibitor
Cc1ccc(C)n1-c1cccc(C(=O)Nc2ccccc2)c1	17.5*	-24.7%	-22.7%	11.7%	36.7	2.0%
Cc1ccccc1N1CCN(Cc2ccc([N+](=O)[O-])o2)CC1	0.6	-8.0%	35.5µM*	?	-7.1	-0.5%
CCOC(=O)N1CCN(c2nc3ccccc3nc2C(C#N)S(=O)(=O)c2ccc(C)cc2)CC1 (centres undefined)	1.4	4.5%	-20.3%	-1.4%	-4.8	3.4%
COc1cccc2sc(NC(=O)c3ccc(S(=O)(=O)N4CCC(C)CC4)cc3)nc12	/	-7.3%	1.9%	/	/	/
CCC(Sc1nc(C)cc(=O)[nH]1)C(=O)Nc1nc(-c2ccccc2)cs1 (centres undefined)	31.0*	-4.5%	-35.7%	4.7%	83.1	6.7%
Nc1ccc([As](=O)(O)O)cc1	-2.3	-14.2%	35.5µM*	-3.8%	-2.5	7.4%
COc1ccc(C2CCCN2C(=O)c2cccs2)cc1 (centres undefined)	-4.8	0.7%	2.7%	2.4%	-20.3	-3.4%
O=C(CNC(=O)c1ccccc1C(=O)O)c1ccccc1	48.7*	-20.8%	0.0%	-5.4%	62.2*	-5.5%
Cc1ccc(OCC(=O)Nc2nonc2-c2ccc(C)c(C)c2)cc1C	/	6.4%	4.4%	/	/	/
Fc1ccccc1CSc1nnc(-c2cccs2)o1	44.3*	7.5%	2.9%	2.3%	88.4*	-4.8%
Cc1ccc(-c2nc(CS(=O)CC(=O)NCc3ccccn3)c(C)o2)cc1 (centres undefined)	-6.4	1.0%	56.2µM*	-0.3%	8.9	7.2%
Oc1ccc2ccccc2c1/C=N/Nc1ccccc1	3.4	1.6%	50.1µM*	?	2.8	1.3%
COc1ccc(CC(=O)N2CCCC(CNC(=O)c3ccccc3Cl)C2)cc1 (centres undefined)	12.5	-1.6%	3.9%	6.6%	33.1*	11.6%
Cc1ccc(C2CN=NC23CCc2ccccc2C3=O)cc1 (centres undefined)	47.5*	-3.9%	-1.0%	-5.9%	173.0*	3.4%
CN(C)c1oc(-c2ccc(OCc3ccccc3)cc2)nc1C#N	31.2*	-1.8%	100µM*	-2.3%	49.1*	0.2%
c1ccn(-c2ccc(N3CCOCC3)cc2)c1	37.9*	-0.1%	-22.7%	1.0%	49.0*	-17.7%
NC(N)=NS(=O)(=O)c1ccc(N/C=C\C(=O)c2ccncc2)cc1	1.5	7.4%	5.4%	-9.1%	14.4	4.3%
Cc1ccc(-c2onc(C)c2C)cc1S(=O)(=O)NCc1ccco1	/	-13.3%	2.8%	/	/	/
CN(C)c1ccc(C(=O)Nc2ccc(-c3nc4ccccc4o3)cc2)cc1	/	3.0%	7.1%	/	/	/
Cc1ccc(C)n1-c1ccc(N2CCOCC2)c([N+](=O)[O-])c1	-0.9	-7.0%	35.5µM*	-13.7%	22.9	-3.7%
c1ccc(-c2nc3ccccc3o2)nc1	42.2*	1.9%	-0.4%	5.4%	51.1*	-22.7%
CC(=O)Nc1ccc(N/C(C)=C/C(=O)c2cccnc2)cc1	-6.8	11.5%	4.8%	2.6%	-10.2	1.0%
O=S1(=O)c2ccccc2N(Cc2ccccc2F)c2ccccc21	/	-2.9%	-9.9%	/	/	/
Cc1ccnc(NC(=O)Nc2cccc(F)c2)c1	41.1*	/	30.5%	3.9%	73.2*	?
COc1ccc(/C=C/N(CCc2ccc(OC)c(OC)c2)C(=O)C(F)(F)F)cc1	/	/	/	-3.5%[12.9 µM]	/	/
CN(Cc1ccccc1)N=Nc1ccccc1	/	-0.7%	/	/	/	/
